Measurements: PubChem BioAssay (Tox21)
Unmarked numbers belong to inactive results. Inconclusive results are not listed. Entries that show only a call come without a potency. Activity calls are given as the source filed them. Unless noted, the call rests on the fitted dose curve; in most records, active means well fitted curve in the direction sought with a large enough effect in the repeat runs; inconclusive means weak or mixed curves; inactive means no such curve, though single readings can be large; an effect the other way counts as inactive or inconclusive.

Assays:
[1] = qHTS assay to identify small molecule agonists of the estrogen receptor alpha (ER-alpha) signaling pathway in the presence of an antagonist - cell viability counter screen (AID 1259386);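 further: cells exposed to compounds for 22 h at 37 °C before the viability read; nearly all actives have a fitted effect of over 30% in size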; further: potency means the concentration at half of the fitted maximal effect
Method in brief: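 In this counter screen, compound effects on VM7Luc4E2 viability were tested in the presence of the antagonist ICI-182,780 at 10.0nM final. Compounds were dosed at 15 concentrations, exposure lasted 22hr, and the CellTiter-Fluor signal was read.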

[2] = target: Progesterone receptor (Homo sapiens) (UniProt P06401); test: qHTS assay to identify small molecule antagonists of the progesterone receptor (PR) signaling pathway (AID 1346795; active means well fitted inhibition curve with a large enough effect in the signal ratio in the repeat runs, not every such curve was filed as active; the % refers to the signal ratio; further: potency means the concentration at half of the fitted maximal effect)
Method in brief: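 In HEK293T cells bearing the PR-UAS-bla reporter, compound effects on promegestone-driven (1 nM) beta-lactamase expression are assessed after 16 hr using a fluorescent FRET substrate incubated 2 hr at room temperature.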

[3] = qHTS assay to identify small molecule antagonists of the progesterone receptor (PR) signaling pathway - cell viability counter screen (AID 1346798); further: nearly all actives have a fitted effect of over 50% in size; further: potency means the concentration at half of the fitted maximal effect
Method in brief: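 Following a 4 hr attachment, PR-UAS-bla HEK293T cells in charcoal-stripped FBS medium were exposed to compounds with R5020 for 16 hr; CellTiter-Glo was added and luminescence read after 30 min at room temperature.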

[4] = qHTS assay to identify small molecule agonists of the progesterone receptor (PR) signaling pathway - cell viability counter screen (AID 1346799; calls by dose curve; further: nearly all actives have a fitted effect of over 45% in size)
Method in brief: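 Here, 3,000 PR-UAS-bla HEK293T cells per well were treated with compounds for 16 hr after a 6 hr preincubation at 37C and 5% CO2; cell viability is the CellTiter-Glo luminescence signal.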

[5] = qHTS assay to identify small molecule antagonists of the TGF-beta/Smad signaling pathway - cell viability counter screen (AID 1346824); further: nearly all actives have a fitted effect of over 50% in size
Method in brief: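 SBE-bla HEK 293T cells were plated overnight at 37 C, then given compounds in DMSO plus TGF-beta1 (added as 0.25 ng/mL solution) for 5 hr. After the bla read, CellTiter-Glo was added to the same wells and luminescence read after 30 min at room temperature.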

[6] = qHTS assay to identify small molecule agonists of the TGF-beta/Smad signaling pathway - cell viability counter screen (AID 1346829); further: top concentration of the series differs between compounds; nearly all actives have a fitted effect of over 45% in size
Method in brief: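 Same-well cytotoxicity: CellTiter-Glo added after the 2 hr room-temperature beta-lactamase substrate step, luminescence measured 30 min later; cells had 5 hr of compound at 37 C.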

[7] = target: Thyrotropin-releasing hormone receptor (Homo sapiens) (UniProt P34981); test: qHTS assay to identify small molecule antagonists of the thyrotropin-releasing hormone receptor (TRHR) signaling pathway (AID 1346877; active means well fitted inhibition curve with a large enough effect in the repeat runs, not every such curve was filed as active; further: series mostly up to about 51 µM)
Method in brief: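 Kinetic fluorescence (3 min, 1 s resolution) following stimulation with TRH at 1 nM final; HEK293 cells bearing human TRHR; 5 min compound preincubation at RT; concentration-response over 15 points, triplicates.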

[8] = target: Thyrotropin-releasing hormone receptor (Homo sapiens) (UniProt P34981); test: qHTS assay to identify small molecule agonists of the thyrotropin-releasing hormone receptor (TRHR) signaling pathway (AID 1346891; calls by dose curve; further: series mostly up to about 58 µM)
Method in brief: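 Screening of agonists relied on calcium signalling in HEK293 cells expressing human TRHR: dye loading 2 h at 37 °C preceded compound addition and a 3-min fluorescence time course.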

[9] = qHTS assay to identify small molecule agonists of the TGF-beta/Smad signaling pathway (AID 1346859; active means well fitted activation curve with a large enough effect in the signal ratio in the repeat runs, not every such curve was filed as active; the % refers to the signal ratio; further: series mostly up to about 77 µM)
Method in brief: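 Each well held 4,000 SBE-bla HEK 293T cells incubated overnight before compound addition; 5 hr later the cleavable FRET substrate went on for 2 hr at room temperature, and fluorescence was read at two emissions.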

[10] = target: Progesterone receptor (Homo sapiens) (UniProt P06401); test: qHTS assay to identify small molecule agonists of the progesterone receptor (PR) signaling pathway (AID 1346784; calls by dose curve; further: nearly all actives have a fitted effect of over 30% in size)
Method in brief: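 Compounds were tested for PR agonism in HEK 293T cells bearing a beta-lactamase gene under UAS control. Treatment lasted 16 hr at 37C; signal came from fluorescence of a FRET substrate.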

Chain of Progesterone receptor (Homo sapiens) (P06401 whole entry, looked up): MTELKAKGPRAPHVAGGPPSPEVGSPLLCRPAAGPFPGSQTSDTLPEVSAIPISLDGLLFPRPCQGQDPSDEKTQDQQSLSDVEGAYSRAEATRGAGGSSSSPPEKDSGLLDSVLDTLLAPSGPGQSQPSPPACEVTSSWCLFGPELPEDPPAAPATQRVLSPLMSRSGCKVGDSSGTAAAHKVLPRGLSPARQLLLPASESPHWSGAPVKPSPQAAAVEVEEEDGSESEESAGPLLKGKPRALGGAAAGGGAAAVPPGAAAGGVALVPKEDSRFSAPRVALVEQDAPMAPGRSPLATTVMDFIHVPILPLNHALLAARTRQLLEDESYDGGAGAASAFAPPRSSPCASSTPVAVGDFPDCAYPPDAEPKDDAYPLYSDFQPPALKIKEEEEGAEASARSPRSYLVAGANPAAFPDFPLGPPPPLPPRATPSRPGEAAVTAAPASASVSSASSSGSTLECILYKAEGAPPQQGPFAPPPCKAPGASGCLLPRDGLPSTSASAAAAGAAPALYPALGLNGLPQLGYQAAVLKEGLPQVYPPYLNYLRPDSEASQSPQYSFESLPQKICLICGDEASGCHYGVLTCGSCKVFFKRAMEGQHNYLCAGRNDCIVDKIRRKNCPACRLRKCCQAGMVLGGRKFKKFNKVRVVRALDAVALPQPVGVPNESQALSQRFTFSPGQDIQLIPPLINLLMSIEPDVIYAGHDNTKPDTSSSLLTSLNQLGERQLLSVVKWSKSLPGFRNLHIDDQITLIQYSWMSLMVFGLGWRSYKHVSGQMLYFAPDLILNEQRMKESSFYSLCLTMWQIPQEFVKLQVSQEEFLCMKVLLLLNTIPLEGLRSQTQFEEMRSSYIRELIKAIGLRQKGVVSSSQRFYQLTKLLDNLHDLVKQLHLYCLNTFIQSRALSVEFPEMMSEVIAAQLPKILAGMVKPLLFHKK
Chain of Thyrotropin-releasing hormone receptor (Homo sapiens) (P34981 whole entry, looked up): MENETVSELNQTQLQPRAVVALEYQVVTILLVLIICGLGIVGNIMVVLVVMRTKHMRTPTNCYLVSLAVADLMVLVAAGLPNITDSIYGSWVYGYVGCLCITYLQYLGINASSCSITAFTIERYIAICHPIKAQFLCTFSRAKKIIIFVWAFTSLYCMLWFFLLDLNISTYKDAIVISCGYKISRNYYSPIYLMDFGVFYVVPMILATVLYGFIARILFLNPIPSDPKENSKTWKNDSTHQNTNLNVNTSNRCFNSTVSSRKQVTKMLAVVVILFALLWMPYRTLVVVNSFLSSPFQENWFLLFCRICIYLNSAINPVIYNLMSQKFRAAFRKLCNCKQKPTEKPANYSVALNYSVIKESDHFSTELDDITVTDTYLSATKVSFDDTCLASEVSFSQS

| SMILES | Potency [1] | Potency [2] | Potency [3] | Potency [4] | Potency [5] | outcome [6] | outcome [7] | outcome [8] | outcome [9] | Potency [10] |
| --- | --- | --- | --- | --- | --- | --- | --- | --- | --- | --- |
| N#Cc1c(Cl)cccc1Cl | inactive | inactive | inactive | inactive | inactive | inactive | inactive | inactive |  |  |
| CCN(CC)C(C)C(=O)c1ccccc1 (configuration not stated) | inactive | inactive | inactive | inactive | inactive | inactive | inactive | inactive | inactive |  |
| Fc1cc(Br)ccc1CBr | inactive | inactive | inactive | inactive | inactive | inactive | inactive | inactive | inactive |  |
| COC(C)(C)C | inactive | inactive | inactive |  | inactive | inactive |  |  | inactive |  |
| CCOc1nc(C(Cl)(Cl)Cl)ns1 | inactive | inactive | inactive | inactive | inactive | inactive | inactive | inactive | inactive |  |
| N#CCCC#N | inactive | inactive | inactive |  | inactive | inactive | inactive | inactive | inactive |  |
| CNC(=O)Oc1ccc(N(C)C)c(C)c1 | inactive | inactive | inactive | inactive | inactive | inactive | inactive | inactive | inactive |  |
| O=C(Nc1ccccc1)c1ccccc1I | inactive | 54.5 µM (active) | inactive |  | inactive | inactive | inactive | inactive | inactive |  |
| CC(=O)[C@H]1CC[C@H]2[C@@H]3CC[C@H]4C[C@H](O)CC[C@]4(C)[C@H]3C(=O)C[C@]12C | inactive |  | inactive | inactive | inactive | inactive | inactive | inactive |  | inactive |
| CCCSP(=S)(OCC)Oc1ccc(Cl)cc1Cl (configuration not stated) | inactive |  | inactive |  | inactive | inactive | inactive | inactive | inactive | inactive |
| Nc1n[nH]c(N)n1 | inactive |  |  | inactive | inactive | inactive | inactive | inactive | inactive | inactive |
| O=C(CCCN1CCC(n2c(=O)[nH]c3ccccc32)CC1)c1ccc(F)cc1 | inactive |  |  |  | inactive | inactive |  |  |  | inactive |
| CCN(CC)c1nc(C)cc(OP(=S)(OC)OC)n1 | inactive |  | inactive |  | inactive | inactive | inactive | inactive | inactive | inactive |
| O=C1OC(=O)C2C1C1(Cl)C(Cl)=C(Cl)C2(Cl)C1(Cl)Cl (configuration not stated) | inactive | inactive | inactive | inactive | inactive | inactive | inactive | inactive | inactive |  |
| COC(=O)c1c(C(F)F)nc(C(F)(F)F)c(C2=NCCS2)c1CC(C)C | inactive |  | inactive | inactive | inactive | inactive | inactive | inactive | inactive | inactive |
| O=P(O)(Oc1ccccc1)Oc1ccccc1 | inactive | inactive | inactive | inactive | inactive | inactive | inactive | inactive | inactive |  |
| COc1cccc2c1cc([N+](=O)[O-])c1c(C(=O)O)cc3c(c12)OCO3 | 61.1 µM (active) |  | inactive |  | inactive | inactive | inactive | inactive |  | inactive |
| C1CCC(C2CCCCC2)CC1 | inactive |  | 15.4 µM (active) |  | inactive | inactive | inactive | inactive | inactive | inactive |
| Cc1nc(N)nc(N)n1 | inactive | inactive | inactive | inactive |  | inactive | inactive | inactive | inactive |  |
| CCOP(=S)(OCC)Oc1cc(-c2ccccc2)on1 | inactive |  | inactive |  |  | inactive | inactive | inactive | inactive | inactive |
| CCOP(=S)(Oc1cnc(C(C)(C)C)nc1)OC(C)C (configuration not stated) | inactive | inactive | inactive | inactive | inactive | inactive |  |  |  |  |
| CCOC(=O)/C=C(C)/C=C/C[C@@H](C)CCCC(C)C | inactive |  | inactive | inactive | inactive | inactive | inactive | inactive |  | inactive |
| COc1cc(OC)nc(Oc2cccc(Oc3nc(OC)cc(OC)n3)c2C(=O)O)n1 | inactive | inactive | inactive |  | inactive | inactive | inactive | inactive | inactive |  |
| CC(Oc1ccc(Oc2ncc(C(F)(F)F)cc2Cl)cc1)C(=O)O (configuration not stated) | inactive |  | 7.7 µM (active) |  | inactive | inactive |  |  | inactive | inactive |
